In PubChem BioAssay (EPA / NIEHS):
Calls of active or inactive are those of the source. How the source made its calls: active means hit-call score of the fitted dose curve at least 0.9, where 1 is the maximum; inactive means score below 0.9.

Molecular target: Hepatocyte nuclear factor 6 (Homo sapiens) (UniProt Q9UBC0)
Assay: ATG_HNF6_CIS: Attagene CIS-FACTORIAL HepG2 Assay for human Hepatocyte Nuclear Factor 6 (HNF6) (AID 2282952)
Settings: HepG2 Attagene cis-factorial HNF6 reporter transcription; actives raise or lower the signal
Summary of the method: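 Reporter mRNA induction or loss in HepG2 after 24 h exposure; transient cis-MRTU transfection; fragments quantified by capillary electrophoresis; bidirectional analysis, DMSO as negative control.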

Hepatocyte nuclear factor 6 (Homo sapiens), sequence (Q9UBC0 whole entry, looked up): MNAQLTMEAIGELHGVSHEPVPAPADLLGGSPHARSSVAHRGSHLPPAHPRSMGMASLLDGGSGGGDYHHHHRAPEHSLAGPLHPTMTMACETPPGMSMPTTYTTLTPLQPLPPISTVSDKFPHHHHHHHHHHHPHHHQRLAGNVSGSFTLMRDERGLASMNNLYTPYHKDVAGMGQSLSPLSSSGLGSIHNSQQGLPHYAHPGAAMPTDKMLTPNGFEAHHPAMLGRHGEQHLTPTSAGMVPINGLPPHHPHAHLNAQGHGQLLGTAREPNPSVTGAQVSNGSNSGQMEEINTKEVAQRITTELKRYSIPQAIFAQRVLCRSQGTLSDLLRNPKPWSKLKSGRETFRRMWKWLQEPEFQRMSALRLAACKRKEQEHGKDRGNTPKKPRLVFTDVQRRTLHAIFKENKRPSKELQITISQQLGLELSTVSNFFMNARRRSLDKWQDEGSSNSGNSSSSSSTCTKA

Which outcome does the source give for c1ccc2c(c1)CCCC2 here?
The outcome was “inactive”.

With CCOC(=O)C1OC1(C)c1ccccc1 (stereo not drawn) as the compound, how does the outcome read?
Its outcome is “inactive”.

Which outcome does the source give for [Cl][Sb]([Cl])[Cl] here?
Its outcome is “inactive”.

Which outcome does the source give for COc1ncc(F)c2nc(S(=O)(=O)Nc3c(F)cccc3F)nn12 here?
The outcome was “inactive”.

With CC(C)[C@@H](C(=O)O[C@@H](C#N)c1cccc(Oc2ccccc2)c1)c1ccc(Cl)cc1 as the compound, how does the outcome read?
The outcome was “inactive”.

For C[C@]12CC[C@H]3[C@@H](CC[C@@]45O[C@@H]4C(O)=C(C#N)C[C@]35C)[C@@H]1CC[C@@H]2O, which outcome is on record?
Its outcome is “inactive”.

Which outcome does the source give for O=[N+]([O-])c1cc([N+](=O)[O-])c2ccccc2c1 here?
The outcome was “inactive”.

With O=C(O)C(Br)Br as the compound, how does the outcome read?
The outcome was “inactive”.

With C=CC(=O)OCCO as the compound, how does the outcome read?
Its outcome is “inactive”.

For CCCCCCCCCCCCCCCC[N+](C)(C)C, which AC50 is on record?
The AC50 was 100 µM (active).

Molecular target: Heat shock factor protein 1 (Homo sapiens) (UniProt Q00613)
Assay: ATG_HSE_CIS: Attagene CIS-FACTORIAL HepG2 Assay for human Heat Shock Transcription Factor 1 (HSE) (AID 2282953)
Settings: HepG2 HSE cis-reporter, Attagene RNA transcription; actives raise or lower the signal
Summary of the method: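 Read-out: fluorescence of reporter-specific RT-PCR fragments separated by capillary electrophoresis. HepG2 carrying transfected cis-element reporter units; 24 h dosing; activity fitted in both directions relative to DMSO baseline.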

Heat shock factor protein 1 (Homo sapiens), sequence (Q00613 whole entry, looked up): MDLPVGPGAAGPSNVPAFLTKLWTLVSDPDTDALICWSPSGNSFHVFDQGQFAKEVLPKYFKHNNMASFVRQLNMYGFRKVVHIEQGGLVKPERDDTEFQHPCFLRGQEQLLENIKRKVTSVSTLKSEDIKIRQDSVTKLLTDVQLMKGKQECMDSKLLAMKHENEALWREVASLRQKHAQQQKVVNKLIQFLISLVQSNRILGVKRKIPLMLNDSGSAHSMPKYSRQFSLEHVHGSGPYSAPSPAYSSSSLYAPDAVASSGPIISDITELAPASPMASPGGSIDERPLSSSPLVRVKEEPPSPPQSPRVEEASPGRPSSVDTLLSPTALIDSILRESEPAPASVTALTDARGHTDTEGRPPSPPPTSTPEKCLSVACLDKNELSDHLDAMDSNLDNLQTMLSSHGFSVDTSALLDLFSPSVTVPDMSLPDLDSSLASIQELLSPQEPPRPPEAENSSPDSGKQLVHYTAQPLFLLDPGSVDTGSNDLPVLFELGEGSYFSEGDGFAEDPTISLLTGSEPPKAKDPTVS

For CCCCCCCCCCCC#N, which outcome is on record?
The outcome was “inactive”.

Which outcome does the source give for O=C(NC(=O)c1c(F)cccc1F)Nc1ccc(Oc2ccc(C(F)(F)F)cc2Cl)cc1F here?
The outcome was “inactive”.

For CC1CCCC1.[C-]#[O+].[C-]#[O+].[C-]#[O+].[Mn], which outcome is on record?
The outcome was “inactive”.

With CCCCNP(N)(N)=S as the compound, how does the outcome read?
Its outcome is “inactive”.

For CC(=O)C=Cc1ccccc1, which AC50 is on record?
Its AC50 is 152 µM (active).

Which outcome does the source give for CCC(=O)c1ccc(Cl)cc1 here?
The outcome was “inactive”.

Which AC50 does the source give for Nc1ccccc1C(=O)Oc1ccc2ccccc2c1 here?
The AC50 was 27.7 µM (active).

Which outcome does the source give for C=CC(=O)OC here?
The outcome was “inactive”.

For CC(C)CCCCCCCOC(=O)c1ccccc1C(=O)OCCCCCCCC(C)C, which outcome is on record?
The outcome was “inactive”.

For N#CCNCC#N, which outcome is on record?
The outcome was “inactive”.

With CN(C)N as the compound, how does the outcome read?
The outcome was “inactive”.

With CN1C[C@H](C(=O)N[C@]2(C)O[C@@]3(O)[C@@H]4CCCN4C(=O)[C@H](Cc4ccccc4)N3C2=O)C=C2c3cccc4[nH]cc(c34)C[C@H]21 as the compound, how does the outcome read?
The outcome was “inactive”.

With O=[N+]([O-])C=Cc1ccccc1 as the compound, how does the AC50 read?
The AC50 was 11.4 µM (active).

For Nc1ccc(Cl)c(Cl)c1, which outcome is on record?
Its outcome is “inactive”.

With CCCCOP(=O)(O)OCCCC as the compound, how does the outcome read?
Its outcome is “inactive”.

With O=C(O)CCl as the compound, how does the outcome read?
The outcome was “inactive”.

For CC(O)CN(CC(C)O)CC(C)O (stereo not drawn), which outcome is on record?
Its outcome is “inactive”.

Which outcome does the source give for Nc1cc(Cl)cc(Cl)c1 here?
The outcome was “inactive”.

Which outcome does the source give for O=[N+]([O-])c1ccc(Cl)cc1 here?
The outcome was “inactive”.

With Cc1ccc(C)c2ccccc12 as the compound, how does the outcome read?
The outcome was “inactive”.

For COC(=O)COc1ccc(Cl)cc1Cl, which outcome is on record?
The outcome was “inactive”.

For [CH3][Sn]([Cl])([Cl])[Cl], which outcome is on record?
Its outcome is “inactive”.

With CC(=O)c1cc2c(cc1C)C(C)(C)C(C)CC2(C)C (stereo not drawn) as the compound, how does the AC50 read?
The AC50 was 116 µM (active).

With Nc1ccc(-c2ccc(N)c(N)c2)cc1N as the compound, how does the outcome read?
The outcome was “inactive”.

For c1cc(OCC2CO2)ccc1Cc1ccc(OCC2CO2)cc1 (stereo not drawn), which AC50 is on record?
Its AC50 is 62.6 µM (active).

With C=CC(=O)OCCCCOC(=O)C=C as the compound, how does the outcome read?
The outcome was “inactive”.

For c1ccc2c(c1)CCCC2, which outcome is on record?
Its outcome is “inactive”.

For CCOC(=O)C1OC1(C)c1ccccc1 (stereo not drawn), which outcome is on record?
The outcome was “inactive”.

With [Cl][Sb]([Cl])[Cl] as the compound, how does the AC50 read?
The AC50 was 169 µM (active).

Which outcome does the source give for COc1ncc(F)c2nc(S(=O)(=O)Nc3c(F)cccc3F)nn12 here?
The outcome was “inactive”.

With CC(C)[C@@H](C(=O)O[C@@H](C#N)c1cccc(Oc2ccccc2)c1)c1ccc(Cl)cc1 as the compound, how does the outcome read?
Its outcome is “inactive”.

With C[C@]12CC[C@H]3[C@@H](CC[C@@]45O[C@@H]4C(O)=C(C#N)C[C@]35C)[C@@H]1CC[C@@H]2O as the compound, how does the outcome read?
The outcome was “inactive”.

With O=[N+]([O-])c1cc([N+](=O)[O-])c2ccccc2c1 as the compound, how does the outcome read?
The outcome was “inactive”.

For O=C(O)C(Br)Br, which outcome is on record?
The outcome was “inactive”.

For C=CC(=O)OCCO, which outcome is on record?
Its outcome is “inactive”.

With CCCCCCCCCCCCCCCC[N+](C)(C)C as the compound, how does the outcome read?
Its outcome is “inactive”.

Tested on: not listed separately
Assay: ATG_MRE_CIS: Attagene CIS-FACTORIAL HepG2 Assay for human Metal Responsive Element (MRE) (AID 2282954)
Settings: HepG2 MRE cis-reporter transcription, Attagene multiplex; actives raise or lower the signal
Summary of the method: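 After a 24 h chemical exposure, transiently transfected HepG2 cells yield RNA whose reporter sequences are amplified, FAM-labelled and sized by capillary electrophoresis. Curves are fitted bidirectionally relative to DMSO.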

For CCCCCCCCCCCC#N, which AC50 is on record?
The AC50 was 136 µM (active).

With O=C(NC(=O)c1c(F)cccc1F)Nc1ccc(Oc2ccc(C(F)(F)F)cc2Cl)cc1F as the compound, how does the outcome read?
Its outcome is “inactive”.

Which outcome does the source give for CC1CCCC1.[C-]#[O+].[C-]#[O+].[C-]#[O+].[Mn] here?
The outcome was “inactive”.

For CCCCNP(N)(N)=S, which outcome is on record?
Its outcome is “inactive”.

With CC(=O)C=Cc1ccccc1 as the compound, how does the outcome read?
The outcome was “inactive”.

With CCC(=O)c1ccc(Cl)cc1 as the compound, how does the outcome read?
The outcome was “inactive”.

With Nc1ccccc1C(=O)Oc1ccc2ccccc2c1 as the compound, how does the AC50 read?
The AC50 was 67.2 µM (active).

Which outcome does the source give for C=CC(=O)OC here?
The outcome was “inactive”.

For CC(C)CCCCCCCOC(=O)c1ccccc1C(=O)OCCCCCCCC(C)C, which outcome is on record?
The outcome was “inactive”.

With N#CCNCC#N as the compound, how does the outcome read?
Its outcome is “inactive”.

For CN(C)N, which outcome is on record?
Its outcome is “inactive”.

Which outcome does the source give for CN1C[C@H](C(=O)N[C@]2(C)O[C@@]3(O)[C@@H]4CCCN4C(=O)[C@H](Cc4ccccc4)N3C2=O)C=C2c3cccc4[nH]cc(c34)C[C@H]21 here?
The outcome was “inactive”.

For O=[N+]([O-])C=Cc1ccccc1, which AC50 is on record?
The AC50 was 13.3 µM (active).

Which outcome does the source give for Nc1ccc(Cl)c(Cl)c1 here?
The outcome was “inactive”.

For CCCCOP(=O)(O)OCCCC, which outcome is on record?
The outcome was “inactive”.

For O=C(O)CCl, which outcome is on record?
Its outcome is “inactive”.

For CC(O)CN(CC(C)O)CC(C)O (stereo not drawn), which outcome is on record?
The outcome was “inactive”.

With Nc1cc(Cl)cc(Cl)c1 as the compound, how does the outcome read?
The outcome was “inactive”.

With O=[N+]([O-])c1ccc(Cl)cc1 as the compound, how does the outcome read?
Its outcome is “inactive”.

For Cc1ccc(C)c2ccccc12, which outcome is on record?
Its outcome is “inactive”.

Which outcome does the source give for C=CCO here?
The outcome was “inactive”.

With COC(=O)COc1ccc(Cl)cc1Cl as the compound, how does the outcome read?
Its outcome is “inactive”.

For [CH3][Sn]([Cl])([Cl])[Cl], which outcome is on record?
The outcome was “inactive”.

With CC(=O)c1cc2c(cc1C)C(C)(C)C(C)CC2(C)C (stereo not drawn) as the compound, how does the AC50 read?
The AC50 was 43.8 µM (active).

Which outcome does the source give for Nc1ccc(-c2ccc(N)c(N)c2)cc1N here?
The outcome was “inactive”.

Which AC50 does the source give for c1cc(OCC2CO2)ccc1Cc1ccc(OCC2CO2)cc1 (stereo not drawn) here?
The AC50 was 42.6 µM (active).

For C=CC(=O)OCCCCOC(=O)C=C, which AC50 is on record?
Its AC50 is 64 µM (active).

Which outcome does the source give for c1ccc2c(c1)CCCC2 here?
Its outcome is “inactive”.

For CCOC(=O)C1OC1(C)c1ccccc1 (stereo not drawn), which outcome is on record?
The outcome was “inactive”.

For [Cl][Sb]([Cl])[Cl], which outcome is on record?
The outcome was “inactive”.

For COc1ncc(F)c2nc(S(=O)(=O)Nc3c(F)cccc3F)nn12, which outcome is on record?
The outcome was “inactive”.

With CC(C)[C@@H](C(=O)O[C@@H](C#N)c1cccc(Oc2ccccc2)c1)c1ccc(Cl)cc1 as the compound, how does the outcome read?
Its outcome is “inactive”.

For C[C@]12CC[C@H]3[C@@H](CC[C@@]45O[C@@H]4C(O)=C(C#N)C[C@]35C)[C@@H]1CC[C@@H]2O, which AC50 is on record?
The AC50 was 62.1 µM (active).

With O=[N+]([O-])c1cc([N+](=O)[O-])c2ccccc2c1 as the compound, how does the outcome read?
Its outcome is “inactive”.

Which outcome does the source give for O=C(O)C(Br)Br here?
Its outcome is “inactive”.

Which AC50 does the source give for C=CC(=O)OCCO here?
Its AC50 is 70.9 µM (active).

Which AC50 does the source give for CCCCCCCCCCCCCCCC[N+](C)(C)C here?
Its AC50 is 25.5 µM (active).
